Reference: PubChem BioAssay (NCI)
Compounds without any hit were thinned out: in the full panel of roughly 83,000, 20% have a hit.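 48-hour exposure, single concentration, 96-well plates; percent growth endpoint where 0 means no net growth. Active: below 10.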 Values without a mark were called inactive. The source made the active and inactive calls.

Assays:
Assay in all cases: NCI-60 one-dose screen, 48 h (100 = growth as untreated, 0 = no growth, -100 = all killed)
Conditions in all cases: 10 µM unless noted
DU-145 prostate = system: DU-145 prostate
K-562 leukemia = system: K-562 leukemia
MALME-3M melanoma = system: MALME-3M melanoma
MDA-MB-231 breast = system: MDA-MB-231 breast
RXF 393 renal = system: RXF 393 renal
SF-268 CNS = system: SF-268 CNS
SF-295 CNS = system: SF-295 CNS
SF-539 CNS = system: SF-539 CNS
UACC-257 melanoma = system: UACC-257 melanoma
M14 melanoma = system: M14 melanoma

Q: How did the growth (DU-145 prostate) turn out when O=C(CN1C(=O)S/C(=C\C(Cl)=C\c2ccccc2)C1=O)NC1CCS(=O)(=O)C1 (stereo not given) was run?
A: The growth was 82.8%.

Q: What about the growth (K-562 leukemia) of the same molecule?
A: The growth was 15.3%.

Q: What about the growth (MALME-3M melanoma) of the same molecule?
A: The growth was 84.9%.

Q: And the growth (MDA-MB-231 breast)?
A: The growth was 77%.

Q: What about the growth (RXF 393 renal) of the same molecule?
A: Its growth is 26.7%.

Q: What about the growth (SF-268 CNS) of the same molecule?
A: Its growth is 94.4%.

Q: And the growth (SF-295 CNS)?
A: The growth was 85.3%.

Q: What about the growth (SF-539 CNS) of the same molecule?
A: The growth was 56.8%.

Q: What about the growth (UACC-257 melanoma) of the same molecule?
A: Its growth is 81.8%.

Q: What about the growth (M14 melanoma) of the same molecule?
A: Its growth is 64%.

Q: Oc1c(I)cc(I)cc1CN(Cc1ccccn1)Cc1ccccn1 was tested. Which growth (DU-145 prostate) did it give?
A: The growth was 29%.

Q: What about the growth (K-562 leukemia) of the same molecule?
A: Its growth is 14.2%.

Q: What about the growth (MALME-3M melanoma) of the same molecule?
A: Its growth is 17.1%.

Q: And the growth (MDA-MB-231 breast)?
A: The growth was 33.4%.

Q: And the growth (RXF 393 renal)?
A: The growth was 46.7%.

Q: What about the growth (SF-268 CNS) of the same molecule?
A: The growth was 19.7%.

Q: What about the growth (SF-295 CNS) of the same molecule?
A: The growth was 23.5%.

Q: And the growth (SF-539 CNS)?
A: The growth was 4.05% (active).

Q: And the growth (UACC-257 melanoma)?
A: Its growth is 1.45% (active).

Q: What about the growth (M14 melanoma) of the same molecule?
A: The growth was -16.6% (active).

Q: Which growth (DU-145 prostate) does the source give for c1ccc(-c2c(-c3ccccc3)[n+](Cc3ccc4ccccc4c3)cn2Cc2ccc3ccccc3c2)cc1 here?
A: Its growth is -96.1% (active).

Q: And the growth (K-562 leukemia)?
A: Its growth is -63.1% (active).

Q: What about the growth (MALME-3M melanoma) of the same molecule?
A: The growth was -82.2% (active).

Q: What about the growth (MDA-MB-231 breast) of the same molecule?
A: Its growth is -79.4% (active).

Q: And the growth (RXF 393 renal)?
A: The growth was -96.2% (active).

Q: And the growth (SF-268 CNS)?
A: The growth was -89.1% (active).

Q: And the growth (SF-295 CNS)?
A: Its growth is -97.9% (active).

Q: What about the growth (SF-539 CNS) of the same molecule?
A: Its growth is -88.3% (active).

Q: And the growth (UACC-257 melanoma)?
A: Its growth is -84% (active).

Q: And the growth (M14 melanoma)?
A: The growth was -85.8% (active).

Q: Which results are given for Nc1nc(C(=O)N/N=C/c2ccc(F)cc2)nn1-c1ccc(S(N)(=O)=O)cc1?
A: growth (DU-145 prostate): 104%; growth (K-562 leukemia): 103%; growth (MALME-3M melanoma): 89.2%; growth (MDA-MB-231 breast): 96.4%; growth (RXF 393 renal): 95.5%; growth (SF-268 CNS): 95.7%; growth (SF-295 CNS): 102%; growth (SF-539 CNS): 98.9%; growth (UACC-257 melanoma): 103%; growth (M14 melanoma): 99.5%

Q: With COc1cc2ncnc(Nc3ccc(S(=O)(=O)Nc4nccs4)cc3)c2cc1OCCCN1CCCC1 as the molecule, how does the growth (DU-145 prostate) read?
A: The growth was 105%.

Q: And the growth (K-562 leukemia)?
A: Its growth is 84.2%.

Q: And the growth (MALME-3M melanoma)?
A: The growth was 101%.

Q: What about the growth (MDA-MB-231 breast) of the same molecule?
A: The growth was 104%.

Q: And the growth (RXF 393 renal)?
A: Its growth is 99%.

Q: And the growth (SF-268 CNS)?
A: The growth was 99.2%.

Q: And the growth (SF-295 CNS)?
A: The growth was 106%.

Q: And the growth (SF-539 CNS)?
A: Its growth is 101%.

Q: What about the growth (UACC-257 melanoma) of the same molecule?
A: The growth was 99.6%.

Q: What about the growth (M14 melanoma) of the same molecule?
A: The growth was 109%.

Q: How did the growth (DU-145 prostate) turn out when CCN(CC)c1ccc(-c2cc(-c3cc(OC)c(OC)c(OC)c3)nc(N3CCC(O)CC3)c2C#N)cc1 was run?
A: The growth was 1.59% (active).

Q: And the growth (K-562 leukemia)?
A: The growth was 2.04% (active).

Q: And the growth (MALME-3M melanoma)?
A: The growth was -49.2% (active).

Q: And the growth (MDA-MB-231 breast)?
A: The growth was -58.7% (active).

Q: What about the growth (RXF 393 renal) of the same molecule?
A: Its growth is -13.3% (active).

Q: What about the growth (SF-268 CNS) of the same molecule?
A: The growth was 0.835% (active).

Q: What about the growth (SF-295 CNS) of the same molecule?
A: The growth was -62.2% (active).

Q: And the growth (SF-539 CNS)?
A: The growth was -44.3% (active).

Q: What about the growth (UACC-257 melanoma) of the same molecule?
A: The growth was -47.5% (active).

Q: And the growth (M14 melanoma)?
A: The growth was -56.4% (active).

Q: CCOC(=O)c1c(NC(=O)c2ccccc2)sc2c3c(ccc12)OCN(C)C3 was tested. Which growth (DU-145 prostate) did it give?
A: The growth was 11.6%.

Q: What about the growth (K-562 leukemia) of the same molecule?
A: Its growth is -53.3% (active).

Q: And the growth (MALME-3M melanoma)?
A: Its growth is -89.2% (active).

Q: And the growth (MDA-MB-231 breast)?
A: Its growth is -74.7% (active).

Q: What about the growth (RXF 393 renal) of the same molecule?
A: The growth was -73% (active).

Q: And the growth (SF-268 CNS)?
A: Its growth is 9.19% (active).

Q: What about the growth (SF-295 CNS) of the same molecule?
A: Its growth is -76.8% (active).

Q: What about the growth (SF-539 CNS) of the same molecule?
A: The growth was -43.7% (active).

Q: What about the growth (UACC-257 melanoma) of the same molecule?
A: The growth was -62.2% (active).

Q: What about the growth (M14 melanoma) of the same molecule?
A: The growth was -74.2% (active).

Q: Which results are given for O=C(N/N=C/c1ccc(Cl)cc1)c1ccc(NC(=O)c2ccccn2)cc1?
A: growth (DU-145 prostate): 60.7%; growth (K-562 leukemia): 61%; growth (MALME-3M melanoma): 44.9%; growth (MDA-MB-231 breast): 41.4%; growth (RXF 393 renal): 64.7%; growth (SF-268 CNS): 70.5%; growth (SF-295 CNS): 56.4%; growth (SF-539 CNS): 46%; growth (UACC-257 melanoma): 63.3%; growth (M14 melanoma): 55.4%

Q: With OC1(c2ccccc2)c2ccccc2N(c2ccccc2)c2ccc(Cl)cc21 (stereo not given) as the molecule, how does the growth (DU-145 prostate) read?
A: Its growth is -90.6% (active).

Q: What about the growth (K-562 leukemia) of the same molecule?
A: Its growth is -11.4% (active).

Q: And the growth (MALME-3M melanoma)?
A: The growth was -93.1% (active).

Q: And the growth (MDA-MB-231 breast)?
A: The growth was -77% (active).

Q: What about the growth (RXF 393 renal) of the same molecule?
A: The growth was -83% (active).

Q: And the growth (SF-268 CNS)?
A: The growth was -72.4% (active).

Q: And the growth (SF-295 CNS)?
A: Its growth is -57.6% (active).

Q: What about the growth (SF-539 CNS) of the same molecule?
A: The growth was -82.6% (active).

Q: What about the growth (UACC-257 melanoma) of the same molecule?
A: The growth was -58.8% (active).

Q: And the growth (M14 melanoma)?
A: Its growth is -79.5% (active).

Q: Which growth (DU-145 prostate) does the source give for C=C(C)[C@@H]1CC[C@]2(C(=O)Nc3ccccn3)CC[C@]3(C)[C@H](CC[C@@H]4[C@@]5(C)CCCNC(C)(C)[C@@H]5CC[C@]43C)[C@@H]12 here?
A: Its growth is 34.8%.

Q: And the growth (K-562 leukemia)?
A: Its growth is -1.45% (active).

Q: What about the growth (MALME-3M melanoma) of the same molecule?
A: The growth was -2.67% (active).

Q: And the growth (MDA-MB-231 breast)?
A: The growth was 49.9%.

Q: And the growth (RXF 393 renal)?
A: The growth was 51.3%.

Q: What about the growth (SF-268 CNS) of the same molecule?
A: The growth was 39.8%.

Q: What about the growth (SF-295 CNS) of the same molecule?
A: The growth was 44.4%.

Q: What about the growth (SF-539 CNS) of the same molecule?
A: Its growth is 34.1%.

Q: And the growth (UACC-257 melanoma)?
A: The growth was 9.84% (active).

Q: And the growth (M14 melanoma)?
A: The growth was 26.6%.
